# Data published in PubChem BioAssay.
# Results filed as inconclusive are left out. Calls of active or inactive are those of the source.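 How the source made its calls, unless noted: active means normalized viability below 100% at a tested concentration; inactive means the rest.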 *1 amine or outer side, *2 acyl side, *3 side chain or, on linkers, in order; H or OH if unused. Where a SMILES comes first, the peptide text is derived from it. Bridges are numbered along the chain shown (N, C = ends). Roman numbers before positions name the chains, in order. [ ]: non-standard residue; d: D form. Hexamethylenediamine = C(CCCN[*:2])CCN[*:1]; Dip = N[C@H](C(=O)O)C(c1ccccc1)c1ccccc1; Chg = N[C@H](C(=O)O)C1CCCCC1; NMeA = CN[C@@H](C)C(=O)O
# Columns and labels:
# [1] = drug combination growth inhibition, ovarian cancer – cell-based, oncology-focused library, rucaparib conditional, profiling panel (AID 1508598); conditions: patient-derived ovarian cancer cells, CellTiter-Glo viability, 144 h, stronger effect = lower value
# [2] = liver-stage malaria parasite load reduction – cell-based, known kinase inhibitor set, luminescence, hepatoma host viability (AID 624392; call rule not given here;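 further: infected cells incubated roughly two days before readout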); conditions: Plasmodium liver stage in hepatoma cells, luciferase luminescence, concentration not given here; liver cell % of control: measured here: host liver cell viability; parasite % of control: stronger effect = lower value
# [3] = altered dexamethasone sensitivity, NF-kB reporter, cell-based, luciferase, IL-1B stimulus (AID 624486; call rule not given here;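 on percent of negative control (+Dex): 100% = mean signal of vehicle control wells on the plate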); conditions: IL-1B + dexamethasone, luminescence; percent of negative control (+Dex): actives lie on both sides, concentration not given here; z-score: measured here: IL-1B alone, no Dex
# [4] = C. elegans survival during P. aeruginosa infection – whole organism (AID 651566; call rule not given here;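 further: tested at 14 µM; sign flipped so higher z means a lower ratio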); conditions: C. elegans killed by P. aeruginosa, survival ratio
# [5] = pro-inflammatory signaling induction in mouse macrophages – cell-based, murine, luminescence (AID 652131; call rule not given here); conditions: murine macrophage pro-inflammatory reporter, stronger effect = higher value
# [6] = MELAS cybrid and Rieske KO viability enhancers – cell-based, MELAS cybrids, Rieske KO mouse fibroblasts, CellTiter-Glo, primary screen (AID 1508586;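 active means mean z-score across replicates of 1.96 or higher in either the MELAS or the Rieske mutant cell line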;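 further: z relative to plate mean and SD of compound and empty wells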); conditions: low glucose
# [7] = target: ATP-dependent translocase ABCB1 (Homo sapiens) (UniProt P08183); assay: P-glycoprotein substrate transport blockade – cell-based (AID 377; in the data active means fluorescence slope change above about 50%); conditions: MDR1-expressing cells, fluorescent substrate accumulation slope; stronger effect = higher value; concentration not given here
# [8] = compounds altering viability of human ES cells (AID 493140; call rule not given here;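 further: cells exposed to compounds for four days before counting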); conditions: human embryonic stem cell survival screen; stronger effect = higher value
# [9] = at 5 µM, OCI-P5x cells, with rucaparib 20 µM, 100% = cells with rucaparib alone
# [10] = at 5 µM, OCI-P5x cells, without rucaparib
# [11] = MELAS cybrid survival, CellTiter-Glo 48 h, stronger effect = higher value
# [12] = Rieske KO mouse fibroblast survival, CellTiter-Glo 72 h
# [13] = at 0.000305 µM, OCI-C5x cells, with rucaparib 10 µM, 100% = cells with rucaparib alone
# [14] = at 0.000305 µM, OCI-C5x cells, without rucaparib
# [15] = at 0.000305 µM, OCI-P5x cells, with rucaparib 20 µM, 100% = cells with rucaparib alone
# [16] = at 0.000305 µM, OCI-P5x cells, without rucaparib
# [17] = at 0.00122 µM, OCI-C5x cells, with rucaparib 10 µM, 100% = cells with rucaparib alone
# [18] = at 0.00122 µM, OCI-C5x cells, without rucaparib
# [19] = at 0.00122 µM, OCI-P5x cells, with rucaparib 20 µM, 100% = cells with rucaparib alone
# [20] = at 0.00122 µM, OCI-P5x cells, without rucaparib
# [21] = at 0.00488 µM, OCI-C5x cells, with rucaparib 10 µM, 100% = cells with rucaparib alone
# [22] = at 0.00488 µM, OCI-C5x cells, without rucaparib
# [23] = at 0.00488 µM, OCI-P5x cells, with rucaparib 20 µM, 100% = cells with rucaparib alone
# [24] = at 0.00488 µM, OCI-P5x cells, without rucaparib
# [25] = at 0.0195 µM, OCI-C5x cells, with rucaparib 10 µM, 100% = cells with rucaparib alone
# [26] = at 0.0195 µM, OCI-C5x cells, without rucaparib
# [27] = at 0.0195 µM, OCI-P5x cells, with rucaparib 20 µM, 100% = cells with rucaparib alone
# [28] = at 0.0195 µM, OCI-P5x cells, without rucaparib
# [29] = at 0.0781 µM, OCI-C5x cells, with rucaparib 10 µM, 100% = cells with rucaparib alone
# [30] = at 0.0781 µM, OCI-C5x cells, without rucaparib
# [31] = at 0.0781 µM, OCI-P5x cells, with rucaparib 20 µM, 100% = cells with rucaparib alone
# [32] = at 0.0781 µM, OCI-P5x cells, without rucaparib
# [33] = at 0.313 µM, OCI-C5x cells, with rucaparib 10 µM, 100% = cells with rucaparib alone
# [34] = at 0.313 µM, OCI-C5x cells, without rucaparib
# [35] = at 0.313 µM, OCI-P5x cells, with rucaparib 20 µM, 100% = cells with rucaparib alone
# [36] = at 0.313 µM, OCI-P5x cells, without rucaparib
# [37] = at 1.25 µM, OCI-C5x cells, with rucaparib 10 µM, 100% = cells with rucaparib alone
# [38] = at 1.25 µM, OCI-C5x cells, without rucaparib
# [39] = at 1.25 µM, OCI-P5x cells, with rucaparib 20 µM, 100% = cells with rucaparib alone
# [40] = at 1.25 µM, OCI-P5x cells, without rucaparib
# [41] = at 5 µM, OCI-C5x cells, with rucaparib 10 µM, 100% = cells with rucaparib alone
# [42] = at 5 µM, OCI-C5x cells, without rucaparib
# Chain of ATP-dependent translocase ABCB1 (Homo sapiens) (P08183 whole entry, looked up): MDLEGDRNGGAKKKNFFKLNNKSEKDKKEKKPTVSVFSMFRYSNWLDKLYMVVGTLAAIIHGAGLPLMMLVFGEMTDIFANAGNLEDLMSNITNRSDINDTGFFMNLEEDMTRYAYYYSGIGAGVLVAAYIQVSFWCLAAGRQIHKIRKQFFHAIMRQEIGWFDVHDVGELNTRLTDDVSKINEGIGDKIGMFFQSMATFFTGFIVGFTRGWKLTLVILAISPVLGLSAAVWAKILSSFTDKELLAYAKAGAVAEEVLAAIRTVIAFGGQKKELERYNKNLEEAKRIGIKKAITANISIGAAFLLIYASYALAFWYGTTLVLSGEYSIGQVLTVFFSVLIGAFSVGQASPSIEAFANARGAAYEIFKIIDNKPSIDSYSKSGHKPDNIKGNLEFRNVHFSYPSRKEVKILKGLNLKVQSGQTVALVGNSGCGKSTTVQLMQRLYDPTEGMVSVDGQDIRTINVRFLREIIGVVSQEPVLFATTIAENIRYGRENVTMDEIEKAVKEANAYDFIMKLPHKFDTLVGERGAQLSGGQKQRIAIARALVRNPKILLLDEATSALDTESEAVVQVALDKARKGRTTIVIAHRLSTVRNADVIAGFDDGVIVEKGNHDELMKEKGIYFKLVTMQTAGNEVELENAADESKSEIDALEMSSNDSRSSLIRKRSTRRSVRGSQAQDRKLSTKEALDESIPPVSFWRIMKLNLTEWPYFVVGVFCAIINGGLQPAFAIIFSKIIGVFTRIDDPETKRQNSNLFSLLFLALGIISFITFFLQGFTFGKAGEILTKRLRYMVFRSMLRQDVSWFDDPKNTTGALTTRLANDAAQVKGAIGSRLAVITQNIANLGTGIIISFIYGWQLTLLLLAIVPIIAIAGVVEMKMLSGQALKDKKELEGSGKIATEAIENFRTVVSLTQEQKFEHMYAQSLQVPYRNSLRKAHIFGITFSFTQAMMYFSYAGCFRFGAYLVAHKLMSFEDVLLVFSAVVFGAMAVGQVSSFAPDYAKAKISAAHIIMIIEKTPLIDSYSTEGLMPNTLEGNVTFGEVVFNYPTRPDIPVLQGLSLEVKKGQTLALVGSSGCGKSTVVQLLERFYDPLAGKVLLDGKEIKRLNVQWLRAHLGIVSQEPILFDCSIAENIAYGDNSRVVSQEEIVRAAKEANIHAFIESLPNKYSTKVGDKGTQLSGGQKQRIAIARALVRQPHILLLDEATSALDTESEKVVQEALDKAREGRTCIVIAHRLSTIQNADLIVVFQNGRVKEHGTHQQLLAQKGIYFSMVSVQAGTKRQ
smiles,measurement,setting,value
C[C@H]1C[C@H]2[C@@H]3CCC4=CC(=O)C=C[C@]4(C)[C@@H]3C(=O)C[C@]2(C)[C@]1(O)C(=O)CO,viability,[1]; [9],112% (inactive)
same,viability,[1]; [10],125% (inactive)
CCS(=O)(=O)c1ccc(OC)c(Nc2ncc(-c3cccc(C(C)=O)c3)o2)c1,liver cell % of control,[2],169%
same,parasite % of control,[2],48.2% (inactive)
same,percent of negative control (+Dex),[3],87% (inactive)
same,z-score,[3],0.415
same,z-score,[4],0.56 (inactive)
same,z-score,[5],-0.091 (inactive)
same,z-score,[6]; [11],1.14 (inactive)
same,z-score,[6]; [12],-0.327
COc1cc2ncn(-c3cc(OCc4ccccc4Cl)c(C(N)=O)s3)c2cc1OC,liver cell % of control,[2],147%
same,parasite % of control,[2],37.4% (inactive)
same,percent of negative control (+Dex),[3],112% (inactive)
same,z-score,[3],0.395
same,z-score,[4],-0.73 (inactive)
same,z-score,[5],-0.517 (inactive)
same,z-score,[6]; [11],0.0989 (inactive)
same,z-score,[6]; [12],-0.32
COc1cc([C@H]2c3cc4c(cc3[C@@H](O[C@@H]3O[C@@H]5CO[C@@H](c6cccs6)O[C@H]5[C@H](O)[C@H]3O)[C@H]3COC(=O)[C@H]23)OCO4)cc(OC)c1O,viability,[1]; [13],104% (inactive)
same,viability,[1]; [14],117% (inactive)
same,viability,[1]; [15],100% (inactive)
same,viability,[1]; [16],116% (inactive)
same,viability,[1]; [17],115% (inactive)
same,viability,[1]; [18],111% (inactive)
same,viability,[1]; [19],102% (inactive)
same,viability,[1]; [20],109% (inactive)
same,viability,[1]; [21],97.4% (active)
same,viability,[1]; [22],104% (inactive)
same,viability,[1]; [23],100% (inactive)
same,viability,[1]; [24],109% (inactive)
same,viability,[1]; [25],73.9% (active)
same,viability,[1]; [26],81.6% (active)
same,viability,[1]; [27],102% (inactive)
same,viability,[1]; [28],102% (inactive)
same,viability,[1]; [29],63.2% (active)
same,viability,[1]; [30],73.7% (active)
same,viability,[1]; [31],87.9% (active)
same,viability,[1]; [32],60.7% (active)
same,viability,[1]; [33],78.4% (active)
same,viability,[1]; [34],56.8% (active)
same,viability,[1]; [35],71% (active)
same,viability,[1]; [36],35.6% (active)
same,viability,[1]; [37],33.4% (active)
same,viability,[1]; [38],21.2% (active)
same,viability,[1]; [39],54.6% (active)
same,viability,[1]; [40],23.6% (active)
same,viability,[1]; [41],8.34% (active)
same,viability,[1]; [42],7.07% (active)
same,viability,[1]; [9],12.4% (active)
same,viability,[1]; [10],7.92% (active)
NC(=O)c1cccc(Nc2nccc(Nc3cccc4[nH]ncc34)n2)c1,liver cell % of control,[2],75%
same,parasite % of control,[2],429% (inactive)
same,percent of negative control (+Dex),[3],95.5% (inactive)
same,z-score,[3],0.725
same,z-score,[4],-0.905 (inactive)
same,z-score,[5],1.14 (inactive)
same,z-score,[6]; [11],0.00705 (inactive)
same,z-score,[6]; [12],-0.0979
COc1cc2ncn(-c3cc(OCCc4ccccc4)c(C(N)=O)s3)c2cc1OC,liver cell % of control,[2],140%
same,parasite % of control,[2],71.4% (inactive)
same,percent of negative control (+Dex),[3],95% (inactive)
same,z-score,[3],0.89
same,z-score,[4],-0.32 (inactive)
same,z-score,[5],0.419 (inactive)
same,z-score,[6]; [11],-0.0219 (inactive)
same,z-score,[6]; [12],-0.0569
Nc1nonc1-c1nc2cnccc2n1C1CC1,liver cell % of control,[2],86.3%
same,parasite % of control,[2],247% (inactive)
same,percent of negative control (+Dex),[3],45% (active)
same,z-score,[3],-5.63
same,z-score,[4],-0.345 (inactive)
same,z-score,[5],-0.857 (inactive)
same,z-score,[6]; [11],-0.391 (inactive)
same,z-score,[6]; [12],-0.585
CN[C@@H](C)C(=O)N[C@H](C(=O)N1CCC[C@H]1C(=O)N[C@H](C(=O)NCCCCCCNC(=O)[C@@H](NC(=O)[C@@H]1CCCN1C(=O)[C@@H](NC(=O)[C@H](C)NC)C1CCCCC1)C(c1ccccc1)c1ccccc1)C(c1ccccc1)c1ccccc1)C1CCCCC1 (I: H-[NMeA][Chg]P[Dip] / II: H-[NMeA][Chg]P[Dip]; linker I:C-II:C via Hexamethylenediamine),viability,[1]; [13],121% (inactive)
same,viability,[1]; [14],115% (inactive)
same,viability,[1]; [15],85.6% (active)
same,viability,[1]; [16],93.2% (active)
same,viability,[1]; [17],119% (inactive)
same,viability,[1]; [18],106% (inactive)
same,viability,[1]; [19],95.3% (active)
same,viability,[1]; [20],94.9% (active)
same,viability,[1]; [21],129% (inactive)
same,viability,[1]; [22],111% (inactive)
same,viability,[1]; [23],83.7% (active)
same,viability,[1]; [24],94.7% (active)
same,viability,[1]; [25],115% (inactive)
same,viability,[1]; [26],108% (inactive)
same,viability,[1]; [27],81.4% (active)
same,viability,[1]; [28],99.5% (active)
same,viability,[1]; [29],110% (inactive)
same,viability,[1]; [30],112% (inactive)
same,viability,[1]; [31],39.3% (active)
same,viability,[1]; [32],85.3% (active)
same,viability,[1]; [33],114% (inactive)
same,viability,[1]; [34],116% (inactive)
same,viability,[1]; [35],19.6% (active)
same,viability,[1]; [36],54.1% (active)
same,viability,[1]; [37],96.9% (active)
same,viability,[1]; [38],105% (inactive)
same,viability,[1]; [39],13.6% (active)
same,viability,[1]; [40],21.5% (active)
same,viability,[1]; [41],89.4% (active)
same,viability,[1]; [42],120% (inactive)
same,viability,[1]; [9],0.911% (active)
same,viability,[1]; [10],7.49% (active)
C[C@H]1NC(=O)NC1=O,fluorescence slope change,[7],1.4% (inactive)
same,survival,[8],3.67 (inactive)
same,z-score,[6]; [11],0.723 (inactive)
same,z-score,[6]; [12],-0.336
C=CCNC1=C2C[C@@H](C)C[C@H](OC)[C@H](O)[C@@H](C)/C=C(\C)[C@H](OC(N)=O)[C@@H](OC)/C=C\C=C(\C)C(=O)NC(=CC1=O)C2=O,viability,[1]; [13],110% (inactive)
same,viability,[1]; [14],101% (inactive)
same,viability,[1]; [15],119% (inactive)
same,viability,[1]; [16],124% (inactive)
same,viability,[1]; [17],113% (inactive)
same,viability,[1]; [18],108% (inactive)
same,viability,[1]; [19],126% (inactive)
same,viability,[1]; [20],121% (inactive)
same,viability,[1]; [21],110% (inactive)
same,viability,[1]; [22],117% (inactive)
same,viability,[1]; [23],122% (inactive)
same,viability,[1]; [24],126% (inactive)
same,viability,[1]; [25],120% (inactive)
same,viability,[1]; [26],116% (inactive)
same,viability,[1]; [27],119% (inactive)
same,viability,[1]; [28],115% (inactive)
same,viability,[1]; [29],133% (inactive)
same,viability,[1]; [30],112% (inactive)
same,viability,[1]; [31],41.9% (active)
same,viability,[1]; [32],35.9% (active)
same,viability,[1]; [33],104% (inactive)
same,viability,[1]; [34],56.1% (active)
same,viability,[1]; [35],12.5% (active)
same,viability,[1]; [36],8.71% (active)
same,viability,[1]; [37],28.6% (active)
same,viability,[1]; [38],27.2% (active)
same,viability,[1]; [39],5.52% (active)
same,viability,[1]; [40],5.3% (active)
same,viability,[1]; [41],8.53% (active)
same,viability,[1]; [42],8.44% (active)
same,viability,[1]; [9],2.79% (active)
same,viability,[1]; [10],1.94% (active)
